Data on 92 molecules can be found in PubChem BioAssay AID449739 (Vanderbilt High Throughput Screening Facility, 2010).

The campaign covered roughly 100,000 compounds. About 4,200 (4.2%) were called active. The full list was thinned out, with actives kept by preference. Unmarked numbers belong to inactive results.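 Rule for the calls: active = single-dose well whose peak fluorescence ratio is a statistical outlier from its plate by either plate-standardised score or position-corrected B-score; inactive = the rest.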

In this experiment the target is Voltage-dependent T-type calcium channel subunit alpha-1H (Homo sapiens) (UniProt O95180). The experiment is described as follows: Cav3.2 calcium influx blockers – cell-based, Fluo-4 calcium fluorescence, FDSS, MLSMR library, primary screen (AID 449739). The settings on record: Cav3.2-expressing cells, at 10 µM, active compounds read low.
Voltage-dependent T-type calcium channel subunit alpha-1H (Homo sapiens), sequence (O95180 whole entry, looked up): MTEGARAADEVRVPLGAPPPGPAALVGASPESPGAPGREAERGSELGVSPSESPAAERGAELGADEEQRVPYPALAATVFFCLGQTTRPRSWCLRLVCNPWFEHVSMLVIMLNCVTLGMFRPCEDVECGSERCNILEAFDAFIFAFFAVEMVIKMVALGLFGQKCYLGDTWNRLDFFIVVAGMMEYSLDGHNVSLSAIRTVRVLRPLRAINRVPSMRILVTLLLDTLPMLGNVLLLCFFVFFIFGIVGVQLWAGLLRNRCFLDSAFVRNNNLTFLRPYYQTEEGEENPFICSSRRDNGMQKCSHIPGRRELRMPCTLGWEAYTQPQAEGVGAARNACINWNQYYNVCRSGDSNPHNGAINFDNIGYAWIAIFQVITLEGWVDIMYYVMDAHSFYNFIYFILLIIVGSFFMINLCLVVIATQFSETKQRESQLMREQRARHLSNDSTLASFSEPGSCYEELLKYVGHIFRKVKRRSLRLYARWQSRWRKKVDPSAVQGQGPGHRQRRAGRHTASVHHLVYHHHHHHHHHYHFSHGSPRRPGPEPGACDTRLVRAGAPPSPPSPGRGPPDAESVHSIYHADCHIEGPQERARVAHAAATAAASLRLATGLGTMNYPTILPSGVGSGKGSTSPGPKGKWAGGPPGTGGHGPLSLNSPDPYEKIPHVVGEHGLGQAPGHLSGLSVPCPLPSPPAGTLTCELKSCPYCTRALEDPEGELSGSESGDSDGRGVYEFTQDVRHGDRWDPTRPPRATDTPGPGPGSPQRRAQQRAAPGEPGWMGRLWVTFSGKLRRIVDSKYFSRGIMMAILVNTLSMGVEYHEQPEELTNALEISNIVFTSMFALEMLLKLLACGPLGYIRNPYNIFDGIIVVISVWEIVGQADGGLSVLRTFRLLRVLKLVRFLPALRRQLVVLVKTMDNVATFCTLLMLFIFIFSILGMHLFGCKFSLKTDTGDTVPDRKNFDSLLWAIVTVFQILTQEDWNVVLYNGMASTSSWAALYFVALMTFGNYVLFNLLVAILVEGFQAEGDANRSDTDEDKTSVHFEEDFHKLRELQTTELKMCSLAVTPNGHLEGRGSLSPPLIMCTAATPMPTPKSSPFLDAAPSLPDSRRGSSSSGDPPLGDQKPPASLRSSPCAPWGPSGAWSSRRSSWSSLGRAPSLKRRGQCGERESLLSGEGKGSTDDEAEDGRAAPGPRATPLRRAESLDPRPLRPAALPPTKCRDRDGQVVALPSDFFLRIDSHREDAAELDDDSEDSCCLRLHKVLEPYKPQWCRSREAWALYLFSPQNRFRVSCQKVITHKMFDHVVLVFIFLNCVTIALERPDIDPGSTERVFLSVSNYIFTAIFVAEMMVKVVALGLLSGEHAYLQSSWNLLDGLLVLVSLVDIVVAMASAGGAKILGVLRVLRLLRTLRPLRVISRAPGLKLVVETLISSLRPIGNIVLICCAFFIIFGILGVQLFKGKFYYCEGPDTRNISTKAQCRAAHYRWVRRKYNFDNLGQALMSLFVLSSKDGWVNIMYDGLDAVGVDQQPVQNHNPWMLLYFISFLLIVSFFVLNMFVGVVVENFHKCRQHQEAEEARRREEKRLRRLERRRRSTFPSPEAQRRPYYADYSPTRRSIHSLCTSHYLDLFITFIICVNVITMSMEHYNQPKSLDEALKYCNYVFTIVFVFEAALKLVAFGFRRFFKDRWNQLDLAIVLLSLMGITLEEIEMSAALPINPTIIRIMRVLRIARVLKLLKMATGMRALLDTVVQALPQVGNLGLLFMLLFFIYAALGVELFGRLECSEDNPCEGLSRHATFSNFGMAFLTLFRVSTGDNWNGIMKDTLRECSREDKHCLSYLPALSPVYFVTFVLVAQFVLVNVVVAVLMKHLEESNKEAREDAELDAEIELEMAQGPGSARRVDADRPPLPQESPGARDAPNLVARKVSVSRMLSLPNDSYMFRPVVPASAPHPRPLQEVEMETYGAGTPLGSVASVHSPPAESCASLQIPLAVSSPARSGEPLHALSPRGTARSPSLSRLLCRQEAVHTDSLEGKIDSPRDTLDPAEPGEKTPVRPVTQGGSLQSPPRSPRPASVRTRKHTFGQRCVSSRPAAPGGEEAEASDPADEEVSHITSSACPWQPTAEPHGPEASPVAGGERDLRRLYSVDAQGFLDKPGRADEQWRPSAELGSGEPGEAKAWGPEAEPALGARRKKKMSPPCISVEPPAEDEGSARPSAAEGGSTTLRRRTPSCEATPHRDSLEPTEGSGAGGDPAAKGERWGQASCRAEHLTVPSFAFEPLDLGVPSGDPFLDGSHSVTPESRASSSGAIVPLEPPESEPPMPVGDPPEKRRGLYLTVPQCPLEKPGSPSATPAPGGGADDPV
Take `NC(=O)C1=C[C@H](c2csc3ccccc23)C[C@H](OCc2ccc(CO)cc2)O1`: the B-score is 0.00737.

Regarding `CCOC(=O)C(C)Sc1nc2ccccc2c(=O)n1CC1CCCCC1` (configuration not stated), the B-score is -2.88.

Turning to `CCOc1ccccc1Oc1cn[nH]c1-c1ccc(OC)cc1O`, the B-score is -3.81 (active).

As for `O=C(CN1CCCCC1)N1c2ccccc2Sc2ccc(C(F)(F)F)cc21`, the B-score was -2.51.

With `N#CC1=C(N)N(c2ccc(F)cc2)C(=O)C1`, the B-score is -0.201.

`Cc1ccc(-c2cc(=O)c3ccc(Cl)cc3[nH]2)cc1`: the B-score is -0.0223.

Take `CC1=CC(C)(C)N(C(=O)CSc2nccn2C)c2cc(C)ccc21`: the B-score was -0.49.

For the molecule `Cc1ccc(CNC(=O)C2CC(c3ccccc3[N+](=O)[O-])=NO2)o1` (configuration not stated), the B-score was -1.03.

For `CNC(=O)CN1C(=O)c2ccccc2S1(=O)=O`, the B-score was 0.319.

For `O=C(CN1CCN(S(=O)(=O)c2ccc3ccccc3c2)CC1)NC(=O)NC1CCCCC1`, the B-score was -8.92 (active).

For the molecule `CC(C)c1ccc(C(=O)NCCCc2ccccc2)cc1`, the B-score is -4.2 (active).

Regarding `COC(=O)CN1C(C)=Nc2ccc(Br)cc2C1c1ccccc1` (configuration not stated), the B-score is -0.737.

With `CCC(=O)Nc1ccc(C(=O)Nc2cc(C)on2)cc1`, the B-score is 0.744.

Regarding `COc1cccc(-c2nnc(SCCOc3ccc4c(C)cc(=O)oc4c3)o2)c1`, the B-score was 1.22.

On to `O=C(NCC1CCCO1)/C(=C\c1ccco1)NC(=O)c1ccccc1` (configuration not stated), for which the B-score was 0.14.

Regarding `Cn1c2ccccc2c2c(C(=O)N3CCN(c4ccc(F)cc4)CC3)cn(C3CCCC3)c(=O)c21`, the B-score is -5.04 (active).

In the case of `CN(C)CCNC(=O)Nc1cccc(Cl)c1Cl`, the B-score was 0.258.

For `O=C(NC1CC1)c1ccc2c(c1)NC(=O)c1ccccc1S2`, the B-score is -0.133.

As for `Cc1nnsc1S(=O)(=O)Cc1ccccc1Cl`, the B-score was 0.123.

With `c1cncc(-c2nnc3n2C2(CCCCC2)Cc2ccccc2-3)c1`, the B-score is 0.419.

Take `COc1ccc(-n2c(Cc3cccn3C)nnc2SCC(=O)Nc2cc(C)cc(C)c2)cc1`: the B-score was -8.52 (active).

As for `Oc1ccc2ccc3cccc[n+]3c2c1`, the B-score is -10 (active).

As to `Cc1nn(-c2ccccc2)c(C)c1C(=O)OCC(=O)NC(=O)NC1CCCCC1`, the B-score was -5.85 (active).

As for `C#CCOCCOCCOCCNc1nc(N2CCN(C(=O)[C@H](CCC(=O)O)n3cc(C(N)CO)nn3)CC2)nc(N2CCN(C(=O)[C@H](CCCCN)n3cc(C(N)CC(C)C)nn3)CC2)n1` (some centres not stated), the B-score is -1.41.

Regarding `Cc1ccc(C)c(NC(=O)C2Cc3ccccc3CN2C(=O)OCc2ccccc2)c1` (configuration not stated), the B-score was -6.09 (active).

`CCSc1nnc(-c2cc3c(s2)-c2ccccc2CC3)o1`: the B-score is 0.187.

`CCOc1ccc2[nH]c(=O)c(CN(Cc3nnnn3Cc3ccccc3)CC3CCCO3)cc2c1` (configuration not stated): the B-score was -0.479.

For `CN1/C(=c2/s/c(=C3/C(=O)N(c4ccccc4)NC3=Nc3ccccc3)n(C)c2=O)C(C)(C)c2ccccc21`, the B-score is -2.19.

As to `COc1ccc(-c2nnn(CC(=O)N(CCO)C(C(=O)NC3CCCC3)c3ccc(F)cc3)n2)cc1` (configuration not stated), the B-score was -1.11.

Consider `C#CCOCCOCCOCCNc1nc(N2CCN(C(=O)[C@H](C(C)C)n3cc(CCO)nn3)CC2)nc(N2CCN(C(=O)[C@H](C(C)C)n3cc(CCO)nn3)CC2)n1`, for which the B-score is 0.0404.

As to `CCCCN=C1N/C(=C\c2ccco2)C(=O)N1c1ccccc1`, the B-score was 0.203.

Turning to `Fc1ccc(-c2nnc(CSc3nnc(-c4ccc5c(c4)OCO5)o3)o2)cc1`, the B-score was -0.34.

Consider `CCC(=O)Nc1cccc(C2=NOC3(C2)C[C@@H](C(N)=O)N(C(=O)c2cc([N+](=O)[O-])cc([N+](=O)[O-])c2C)C3)c1` (some centres not stated), for which the B-score was 0.296.

With `C=CC(COCc1ccccc1)N(Cc1ccccc1)S(=O)(=O)c1ccccc1Br` (configuration not stated), the B-score was -0.978.

Turning to `C#Cc1ccc([C@@H]2C=C(C(=O)O)O[C@H](OCCCCO)C2)cc1`, the B-score was -1.58.

On to `COCCNC(=O)CN(C(=O)CCC(=O)Nc1cc(C)on1)c1ccc(C)cc1C`, for which the B-score is 0.162.

As to `CCOc1ccc2c(c1)cc(CN(C(=O)CC)C1CCCCC1)c1nnnn12`, the B-score was -4.82 (active).

Take `CCCCNC(=O)c1onc(CSc2cccc(OC)c2)c1C(=O)O`: the B-score was -0.115.

For the molecule `O=c1cc(N2CCN(Cc3ccccc3)CC2)c(-c2ccccc2)n[nH]1`, the B-score was 0.119.

Consider `C[C@H](NC(=O)c1nc[nH]c1C(=O)N[C@@H](C)C(=O)OC(C)(C)C)C(=O)OC(C)(C)C`, for which the B-score was 0.275.

Consider `O=C(Nc1ccc(Oc2ccccc2)cc1)c1ccco1`, for which the B-score was -0.246.

In the case of `O=C(NCCCN1CCOCC1)c1cc2c(s1)CCC2`, the B-score was 0.565.

On to `O=C(c1ccco1)N1CCN(C(=O)C2c3ccccc3Oc3ccccc32)CC1`, for which the B-score is 0.29.

As for `Cc1ccccc1NC(=S)Nc1cccc([N+](=O)[O-])c1`, the B-score is -0.107.

As to `O=C1c2ccccc2NC(c2ccc(-c3cccc(Cl)c3)o2)N1O` (configuration not stated), the B-score was -6.09 (active).

Consider `O=C(Cc1ccccc1)N/N=C/c1ccc(Cl)cc1Cl`, for which the B-score was -0.673.

Turning to `Cc1noc(C)c1S(=O)(=O)N(CC(=O)Nc1ccc2c(c1)OCCO2)c1ccc(C(C)C)cc1`, the B-score is -2.62.

As to `CC(C)(C)C(=O)Nc1ccc(C(=O)N/N=C/c2ccccc2OC(=O)c2ccc(Cl)cc2Cl)cc1`, the B-score is -2.74.

On to `CCNc1nc(N)nc(-c2cc(Cl)ccc2OC)n1`, for which the B-score is 0.499.

Turning to `CCc1nnc(NC(=O)CSc2nnc(Cc3ccccc3)n2-c2ccc(OC)cc2)s1`, the B-score was -1.29.

For the molecule `CCNC(=S)NNC(=O)Cc1ccccc1`, the B-score was 0.703.

Regarding `C=CCNc1nc(N)c(C(=C(C#N)C#N)c2ccccc2)s1`, the B-score is -0.0432.

In the case of `O=C(Cc1ccc(S(=O)(=O)N2CCOCC2)s1)NCCC(c1ccccc1)c1ccccc1`, the B-score is -6.74 (active).

`CC(=O)NS(=O)(=O)c1ccc(NC(=O)/C=C/c2ccccc2Cl)cc1`: the B-score is -1.8.

For `Cc1cc2nnc(SCC(=O)N3CCN(c4ccccc4)CC3)n2c(N)n1`, the B-score is 0.355.

As to `Cc1nc2c(C(=O)NCc3ccc4c(c3)OCO4)c[nH]n2c(=O)c1Cc1ccccc1F`, the B-score was -5.22 (active).

Consider `CCS(=O)(=O)n1nc(-c2ccccc2)nc1SCc1ccccc1`, for which the B-score was -3.19 (active).

For `C=C(C)COc1ccc(-c2n[nH]c(C)c2-c2ccccc2OC)c(O)c1`, the B-score is -1.28.

For the molecule `COC(=O)CCCC1=CC2=CC(=O)C(C)(OC(=O)c3cccs3)C(=O)C2=CN1CC1CC1` (configuration not stated), the B-score was 1.17.

With `COC(=O)c1ccc(C2C(Oc3ccccc3C)C(=O)N2CCc2ccc(OC)c(OC)c2)cc1` (configuration not stated), the B-score is -2.96.

With `CCOC(=O)N1CCN(C(=O)CN(C2CCCCC2)S(C)(=O)=O)CC1`, the B-score is -0.0305.

As to `N#Cc1nc(COc2ccc(-c3ccccc3)cc2)oc1NCc1cccnc1`, the B-score was -1.76.

As to `COc1cc(C(=O)N2CCN(C/C=C/c3ccccc3)CC2)cc(OC)c1C`, the B-score is -0.741.

With `CSc1ccc(S(=O)(=O)NCc2ccc(Cl)cc2)cc1`, the B-score was -1.35.

As for `NC(=O)C1=C[C@@H](c2ccc3c(c2)OCO3)C[C@@H](OCCCCO)O1`, the B-score was 0.476.

Take `O=C(CSC1=Nc2ccccc2C2=NC(CC(=O)NCc3ccco3)C(=O)N12)NCc1ccco1` (configuration not stated): the B-score is 0.442.

For `O=C(c1cccc2ccccc12)N1CCN(c2ccccc2F)CC1`, the B-score is -2.56.

Take `Cc1ccc(/C=N\n2c(-c3ccccc3)n[nH]c2=S)s1`: the B-score is -0.0777.

In the case of `Cc1cc(C(=O)OCC(=O)NCc2ccco2)c(C)n1-c1ccccc1`, the B-score is -4.45 (active).

On to `C[C@@H]1CC[C@]2(O[C@@H](CCO)C[C@H](O)[C@H]2O)O1`, for which the B-score is 0.111.

With `CC[C@@H](C)[C@@H](C(=O)N1CCN(C(=O)OC(C)(C)C)CC1)n1cc(CCC(=O)O)nn1`, the B-score was 1.09.

As to `Cc1ccc(Cl)cc1NC(=O)COC(=O)C1CCCCC1`, the B-score is -0.13.

Take `Cc1ccc(C(C(=O)NC2CCCC2)N(Cc2ccco2)C(=O)CCC(=O)Nc2ccccn2)cc1` (configuration not stated): the B-score is 0.124.

Regarding `COc1ccccc1CSc1nc2ccccc2[nH]1`, the B-score is -0.942.

Turning to `CN(c1ccccc1)c1ccc(/C=c2\s/c(=C(/C#N)C(=O)C(C)(C)C)n(Cc3ccco3)c2=O)cc1`, the B-score was -7.8 (active).

In the case of `CCOc1c2ccc(C(=O)NCc3ccc4c(c3)OCO4)cc2nn1C`, the B-score was 0.329.

Regarding `Cc1cccc(N2CCN(C(=O)CN(C)S(=O)(=O)c3ccc4c(c3)CCC(=O)N4)CC2)c1C`, the B-score is 1.04.

For `C#CCOCCOCCOCCNc1nc(N2CCN(C(=O)[C@H](C(C)C)n3cc(CCO)nn3)CC2)nc(N2CCN(C(=O)[C@H]([C@@H](C)CC)n3cc(CCCN=C(N)N)nn3)CC2)n1`, the B-score was 0.0921.

Regarding `CC(NC(=O)Nc1ccccc1)C(c1cccs1)N1CCN(c2ccccc2)CC1` (configuration not stated), the B-score is -0.634.

For the molecule `Cc1cc(C)cc(OCc2nnc(SCC(=O)Nc3ccccc3)o2)c1`, the B-score is 0.346.

`CCCNC(=S)NC1CC2CCCC(C1)N2CC(C)C` (configuration not stated): the B-score was 1.82.

`Cc1ccc(Nc2nc(-c3sc(NC(=O)c4ccccc4)nc3C)cs2)cc1`: the B-score is -0.00441.

As to `CCn1c(O)c(N=NC2=NC(=O)CS2)c2cc(C)ccc21`, the B-score was -4.99 (active).

For the molecule `CCCCOC(=O)Cn1c(=O)n(CC(=O)OCCCC)c2cc(C)ccc21`, the B-score was -8.75 (active).

As for `COc1cccc(CNc2nc3nc4c(c(=O)n3[nH]2)CCC4)c1`, the B-score is -0.11.

As for `COCCn1c(-c2ccc(OC)c(OC)c2)nc2ccccc21`, the B-score is 0.414.

`Cc1nc(C(=O)NCc2ccccc2)sc1C1(C)CC(c2cccnc2)=NO1` (configuration not stated): the B-score is 0.0411.

With `COCc1cc(C)nc2sc(C(=O)NC3CCCCC3)c(N)c12`, the B-score is -0.0172.

As for `O=C1CCC(=O)N(O)CCCCCNC(=O)CCC(=O)N(O)CCCCCNC(=O)CCC(=O)N(O)CCCCCN1`, the B-score was 0.127.

Regarding `COC(=O)CN(C(=S)Nc1ccc(Cl)cc1)C1CC(=O)N(c2ccc(OC)cc2)C1=O` (configuration not stated), the B-score is -0.0552.

As to `Cc1ccc2cc(CCNC(=O)c3ccc4c(c3)OCO4)c(=O)[nH]c2c1`, the B-score is 0.446.

With `CCOC(=O)C1Cn2c(nc3c(c2=O)C(C)(CC)Cc2ccccc2-3)S1` (configuration not stated), the B-score was -9.41 (active).
